# CYP2C9 act: activators of human CYP2C9. activation factor at 5 µM. recombinant CYP2C9, luciferin-H conversion, luminescence; active compounds read high; factor 1 = untreated enzyme, 0 = blocked. AID 1024. hit rate 1.4% among 96,000;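 active means activation factor of 2 or more for CYP2C9 at a 5 µM dose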;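 further: 0 = sulfaphenazole-blocked wells and 1 = vehicle-only wells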
# Target sequence (P11712 whole entry, looked up): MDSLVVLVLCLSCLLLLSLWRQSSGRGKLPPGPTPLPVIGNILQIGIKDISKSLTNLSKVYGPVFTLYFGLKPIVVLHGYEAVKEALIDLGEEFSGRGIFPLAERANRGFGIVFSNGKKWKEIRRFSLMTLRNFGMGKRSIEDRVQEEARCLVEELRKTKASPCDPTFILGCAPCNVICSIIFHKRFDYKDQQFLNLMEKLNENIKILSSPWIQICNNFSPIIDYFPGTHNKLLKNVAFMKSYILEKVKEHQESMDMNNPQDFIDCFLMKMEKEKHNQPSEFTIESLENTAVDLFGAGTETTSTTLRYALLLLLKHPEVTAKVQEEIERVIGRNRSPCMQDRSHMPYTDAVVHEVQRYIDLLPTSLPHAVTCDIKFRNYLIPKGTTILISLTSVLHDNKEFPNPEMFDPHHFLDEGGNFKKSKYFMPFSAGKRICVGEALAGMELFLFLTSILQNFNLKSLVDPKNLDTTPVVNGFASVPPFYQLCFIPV
# CYP2C19 act: increases human CYP2C19 enzyme activity. P33261. recombinant CYP2C19, luciferin-H EGE luminescence; active compounds read high; 0 = fully inhibited enzyme, 1 = untreated enzyme. activation factor at 5 µM. 96,000 tested, under 10 active. AID 1025;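 active means activation factor of at least 2 at 5 µM in the primary screen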;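 further: 0 = wells with 2.5 mM tranylcypromine and 1 = vehicle-only wells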
# sEH inh: blocks human soluble epoxide hydrolase activity; P34913; recombinant human sEH enzymatic activity assay; hit rate 0.34% among 91,000; inhibition, % at 2 µM; in the data active means inhibition above about 80%
# sEH act: increases human soluble epoxide hydrolase activity | P34913 | purified human sEH enzymatic activity, activator screen | activation, % at 2 µM | hit rate 0.04% among 91,000 | AID 717; in the data active means activation above about 37%
# CYP2C19 inh: inhibitors of human CYP2C19. P33261. CYP2C19 Supersomes, luciferin-H EGE luminescence, 30 min. inhibition, % at 5 µM. hit rate 21% among 96,000;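 active means CYP2C19 inhibition above a set limit at 5 µM in the primary screen, cut at about 50% in these data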;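 further: plate controls were negative control wells for no effect and 2.5 mM tranylcypromine positive control for full effect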
# CYP2C9 inh: human CYP2C9 inhibition. P11712. CYP2C9 Supersomes, luciferin-H conversion, luminescence. inhibition, % at 5 µM. hit rate 20% among 96,000;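 active means blocking of liver enzyme CYP2C9 beyond about 50% at 5 µM, limit read from the data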
# Starred values were filed as active, the others as inactive; / = not tested or not shown. A selection: hits, their analogues and other compounds. The true share with any hit is near 27%.
SMILES,CYP2C9 act,CYP2C19 act,sEH inh,sEH act,CYP2C19 inh,CYP2C9 inh
O=c1cc(C(Cl)(Cl)Cl)oc2c1ccc1ccccc12,0.4,0.4,-2,4,56*,65*
O=C(Nc1ccc(Nc2ccccc2)cc1)c1ccco1,0.2,0.3,2,-2,67*,82*
Nn1c(SCC(=O)N2CCOCC2)nnc1-c1ccco1,1,1.1,2,-1,-10,4
O=C(OCc1ccccc1Cl)c1cccnc1Cl,1.8,0.7,6,-6,29,-84
CC1=N/C(=C/c2ccc([N+](=O)[O-])cc2)C(=O)N1c1ccc(Cl)cc1Cl,0.8,0.7,-5,6,32,19
Cc1ccccc1P(=O)(CO)c1ccccc1C,1,0.7,-12,10,34,-5
CCOC(=O)c1sc2ccccc2c1OC(=O)c1ccccc1,0.1,0.2,4,-1,85*,90*
[O-]/[N+](=C\c1ccncc1)c1ccccc1,0.8,0.8,/,/,21,19
Cn1c(=NC(=O)CCl)sc2ccccc21,1.2,1,-4,3,-4,-20
CCCC1(C(=O)OCC)NC(c2cc(OC)c(OC)c(OC)c2)C2C(=O)N(CC)C(=O)C21 (centres undefined),0.9,1,6,-7,4,13
C=C(C)COc1ccc(-c2[nH]ncc2Oc2cccc(OC)c2)c(O)c1,0,0.1,3,0,93*,100*
O=C(Nc1ccc(NC(=O)C2CC2)nc1)c1ccccn1,1.2,0.9,0,0,13,-16
CCOC(=O)CCCNC(=O)COC(=O)c1cccc(C)c1O,0.5,0.3,/,/,67*,47
CCOc1ccccc1-n1c(SCC(=O)Nc2nccs2)nnc1-c1ccoc1C,0.2,0.2,2,-1,76*,79*
Cc1cccc(Nc2nc(-c3cccs3)cs2)n1,/,/,2,3,/,/
COc1ccc(C(=O)NC(=S)NCCO)cc1Br,1,1.1,-6,7,-7,-3
COc1cccc(NC(=O)c2oc3ccccc3c2NC(=O)C(C)(C)C)c1,0.2,0.9,-4,6,8,81*
COc1ccc(S(=O)(=O)Nc2ccccc2C(F)(F)F)cc1,0.8,0.2,-2,7,78*,21
Cc1cccc(-c2cc3nc4c(c(N5CCC6(CC5)OCCO6)n3n2)CCCC4)c1,/,/,-8,6,/,/
O=C(O)CCc1ccc(-c2ccc(F)cc2)n1Cc1ccco1,0.9,0.4,1,-2,57*,9
CSc1ccc(Cl)c(C(=O)OCC(=O)NCC(C)C)c1,0.8,0.3,-20,19,66*,23
CCOC(=O)N1CCN(C(=O)c2ccc3c(=O)n(CCc4ccccc4)c(=O)[nH]c3c2)CC1,0.8,0.5,4,-4,49,17
O=C(CN1C(=O)C2CC=CCC2C1=O)NC1CCCc2ccccc21 (centres undefined),0.9,1.2,13,-12,-18,5
COc1cc(S(=O)(=O)NC2CCCC2)c(OC)cc1Cl,0.6,0,-3,3,99*,42
COc1ccc(C(=O)N=c2nc3ccccn3s2)cc1,0.7,0.4,/,/,65*,33
SMILES,CYP2C9 act,CYP2C19 act,sEH inh,sEH act,CYP2C19 inh,CYP2C9 inh
COc1ccc(-c2nc(CCNS(=O)(=O)c3ccc4c(c3)OCCO4)cs2)cc1,0.2,0,0,-1,98*,80*
O=C(CSc1n[nH]c(-c2ccc(Cl)cc2Cl)n1)Nc1ccccn1,0.3,0.7,-6,7,30,72*
Cc1cccc(OCc2nnc(SCC(=O)Nc3sc(C)c(C)c3C#N)n2C)c1,0.6,0.9,-14,14,12,38
COc1ccc(C2(C)NC(=O)N(CC(=O)NCCC3=CCCCC3)C2=O)cc1OC (centres undefined),1,1,-6,5,1,2
Cc1ccc2c(SCC(=O)NCc3ccco3)nc(-c3ccc(F)cc3)nc2c1,0.1,0.7,-5,4,28,89*
Cc1ccc(N2CC(C(=O)NCCC(C)C)CC2=O)cc1 (centres undefined),/,/,3,-2,/,/
COc1ccccc1-c1noc(CCC(=O)Nc2cc(C(F)(F)F)ccc2Cl)n1,1.4,0.3,34,-35,68*,-44
COc1ccc(OC)c(S(=O)(=O)NCc2cccnc2)c1,1.3,0.9,-3,3,13,-30
O=C(O/N=C\c1ccc(N2CCCCC2)c([N+](=O)[O-])c1)c1cccc(C(F)(F)F)c1,1,0.8,-2,0,19,4
CCn1c(=O)cc(SCC(=O)N(C)Cc2ccccc2)c2ccccc21,2*,0.4,6,-4,56*,-98
COc1ccc(S(=O)(=O)N2CCCCCC2)cc1C(=O)OCc1c(C)noc1C,0.1,0.5,4,-4,50*,86*
O=C(CN1CCCCC1)Nc1ccc(F)c(Cl)c1,0.9,0.2,/,/,81*,8
CCCCNC(=O)COC(=O)c1cc(S(=O)(=O)N2CCCCCC2)ccc1OC,0.5,0.4,7,-5,55*,48
CCOC(=O)N1CCN(C(=O)c2ccc(Cl)c(S(=O)(=O)N3CCOCC3)c2)CC1,0.9,1,/,/,1,9
N#CC(c1ccc(Cl)cc1)c1ncc(C(F)(F)F)cc1Cl (centres undefined),0.6,0.1,-4,7,94*,36
CCCC(C)C(=O)Nc1nnc(C)s1 (centres undefined),1.2,1,5,-5,-1,-18
O=C(CN1CCN(C(c2ccccc2)c2ccccc2)CC1)NC(=O)NCc1ccco1,2*,0.9,1,-1,7,-96
COc1cc(C(=O)OCC(=O)Nc2cc(C)on2)cc(OC)c1OC,0.9,1,2,0,-5,11
CCOC(=O)CSc1nnc(CNC(=O)c2ccc(OC)cc2)n1C1CCCCC1,0.9,0.2,1,-1,75*,15
COc1ccccc1N1CCN(C(=O)c2cc(-c3cccc(Cl)c3)on2)CC1,0.9,0.9,/,/,8,9
CCCC(=O)N1CCCC(c2nc(-c3cccs3)no2)C1 (centres undefined),0.8,0.9,4,-2,6,18

# Assay outcomes (PubChem)
